VP16 counter – inhibits Gal4-VP16 luciferase reporter, ROR gamma counter-screen | Potency, µM (top dose mostly 53.6 µM), inactives show at the highest dose activity, negative = inhibition, actives largely listed as inhibitors | 310,000 tested, 3.5% active | Drosophila S2 Gal4-VP16 UAS-luciferase, luminescence, 20 h;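 further: Gal4-VP16 expression switched on by copper sulfate through the metallothionein promoter; potency means the concentration at half of the fitted maximal effect; nearly all actives have a fitted effect of over 50% in size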
Coupling enz – coupling enzyme interference in Giardia aldolase counter-screen. coupling enzyme system counterscreen, AmpLite Red fluorescence. 290,000 tested, 0.67% active. activity change, negative = inhibition, % at 58.2 µM, hits read low. AID 2472; in the data active means activity change below about -30%
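Counterscreen of the coupled detection system alone, without aldolase: glyceraldehyde-3-phosphate coupling enzymes plus AmpLite Red readout. Compounds at 57.5 uM final, 10 min RT preincubation, 20 min RT reaction, fluorescence 525/598 nm.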
TSHR antagonist – human thyrotropin receptor antagonism; P16473; TSHR-expressing cells, TSH-stimulated cAMP HTRF, 2 h; stronger effect = lower value; activity change, negative = inhibition, % at 11.5 µM; 330,000 tested, 0.2% active; AID 504810;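 active means activity change below a set negative limit, meaning inhibition stronger than a set level, cut at about -70% in these data; inconclusive means activity change between two set negative limits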
Target sequence (P16473 whole entry, looked up): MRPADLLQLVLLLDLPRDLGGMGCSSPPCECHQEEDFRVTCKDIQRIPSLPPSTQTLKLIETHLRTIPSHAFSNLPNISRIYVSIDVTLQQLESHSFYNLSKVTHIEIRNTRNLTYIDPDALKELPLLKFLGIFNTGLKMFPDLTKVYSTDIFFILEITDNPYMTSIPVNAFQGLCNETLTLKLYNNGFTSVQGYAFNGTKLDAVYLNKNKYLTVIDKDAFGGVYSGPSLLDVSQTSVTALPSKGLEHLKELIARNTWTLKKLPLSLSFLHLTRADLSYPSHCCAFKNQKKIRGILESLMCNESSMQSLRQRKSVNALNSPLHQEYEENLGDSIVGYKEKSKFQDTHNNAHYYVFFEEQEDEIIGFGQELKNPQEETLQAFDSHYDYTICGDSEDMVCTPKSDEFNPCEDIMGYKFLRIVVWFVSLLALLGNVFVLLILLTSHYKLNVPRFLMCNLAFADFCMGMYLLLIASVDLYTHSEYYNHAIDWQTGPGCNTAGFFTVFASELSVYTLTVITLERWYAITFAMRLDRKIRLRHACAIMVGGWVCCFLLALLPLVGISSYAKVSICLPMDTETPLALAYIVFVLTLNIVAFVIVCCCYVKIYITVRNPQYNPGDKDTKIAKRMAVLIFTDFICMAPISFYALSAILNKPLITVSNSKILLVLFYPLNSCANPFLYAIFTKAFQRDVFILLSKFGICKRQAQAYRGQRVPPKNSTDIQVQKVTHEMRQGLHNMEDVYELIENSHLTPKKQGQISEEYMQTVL
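Antagonism was scored as loss of TSH-driven cAMP in TSHR cells, stimulated with 4nM TSH (EC80) for 2 hours at 37 deg C and detected by homogeneous HTRF competition immunoassay.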
ELG1 repair inh – inhibitors of ELG1-dependent DNA repair in HEK293T cells; 330,000 tested, 2.3% active; Potency, µM (titrated, usually from 46.1 µM), inactives show at the highest dose activity change, negative = inhibition, hits mostly inhibitors; HEK293T ELG1-luciferase reporter, luminescence, 16 h; DNA damage induced by 5-fluorouridine; further: potency means the concentration at half of the fitted maximal effect; nearly all actives have a fitted effect of over 55% in size
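Step one: seed 2,000 cells per well. Step two: pin-transfer compound or DMSO alongside 5-fluorouridine. Step three: incubate 16 hr, 37 °C, 5% CO2. Step four: add ONE-Glo, wait 30 min, read luminescence.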
RORgamma inh – blocks mouse ROR gamma transcriptional activity; AID 2551; P51450; Potency, µM (titrated, usually from 53.6 µM), for the others: top-dose activity change, negative = inhibition, most hits filed as inhibitors; Drosophila S2 Gal4-RORgamma UAS-luciferase reporter, 20 h; 310,000 tested, 5.4% active; further: potency means the concentration at half of the fitted maximal effect; nearly all actives have a fitted effect of over 60% in size
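Luminescence from a UAS-regulated Photinus luciferase reporter in stably transfected Drosophila Schneider cells is measured; decreased signal marks ROR gamma inhibition. Fusion expression is induced by 700 uM copper sulfate for 20 hr.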
* = called active by the depositor; ? = inconclusive; / = no result shown; [ ] = another dose, or the depositor's remark. Sampled rows, rich in hits. Any-hit rate of the full collection: about 8%. Unless noted, the call rests on the fitted dose curve; in most records, active means well fitted curve in the direction sought with a large enough effect; inconclusive means small, poorly fitted or top-dose-only effect, or another doubt; inactive means no such curve, though single readings can be large; an effect the other way counts as inactive or inconclusive. On the % scale 0 is the no-effect control and ±100 the full control effect.

SMILES | VP16 counter | Coupling enz | TSHR antagonist | ELG1 repair inh | RORgamma inh
COc1ccc(C(CNC(=O)c2ccc(C)o2)N2CCOCC2)cc1 (stereo unspecified) | / | / | -3.2 | 10.2% | /
O=C1c2cccc3c([N+](=O)[O-])ccc(c23)C(=O)N1c1ccc(Cl)cn1 | 7.94µM* | -13.8 | -88.8* | ? | ?
CCNc1ncc2nc(-c3ccccc3)c(=O)n(CCOC)c2n1 | -4.2% | 0.3 | / | / | 16.5%
O=C(NCCc1ccccc1)C1CCCN1C(=O)Nc1ccc(Cl)cc1 (stereo unspecified) | -14.3% | 4.9 | -7.8 | -8.6% | 15.8%
Cc1ccc(-c2nnc(NCc3nc4ccccc4[nH]3)c3ccccc23)cc1S(=O)(=O)N(C)C | 3.4% | 0.1 | 45.4 | 10.3µM* | -1.7%
COc1ccc(C(=O)CCN2CCCCCC2)cc1 | 5.01µM* | 0.9 | -2.1 | 11.1% | 3.16µM*
O=C(OCC(=O)N1CCN(c2ccccc2)CC1)C1CCCN1S(=O)(=O)c1ccc(Cl)cc1 (stereo unspecified) | / | / | -8.2 | 13.1% | /
CC(CC=O)CCCC(C)(C)O (stereo unspecified) | 13.3% | / | / | / | 4.6%
N#Cc1nccnc1S(=O)(=O)c1cccs1 | 3.55µM* | -0.8 | -86.5* | ? | 3.16µM*
Cc1nc2ccc(C(=O)Nc3cccc([N+](=O)[O-])c3)cc2s1 | 1.5% | 1.3 | 5.7 | -23.4% | 4.1%
C[C@@H]1C[C@@H]([C@@H](C)CC2CC(=O)NC(=O)C2)C(=O)[C@@H](C)C1 | -0.5% | 1.7 | / | / | 0.224µM*
COc1ccc(-n2nnnc2-c2ccc(S(C)(=O)=O)cc2Cl)cc1 | 0.7% | 1.7 | -0.1 | ? | ?
O=C(c1csnn1)N1CCC2(CCCN(C(c3ccccc3)c3ccccc3)C2)CC1 | 0.5% | 1.0 | / | / | 20.7%
COc1ccc(C2=NNC(=Nc3cc(S(=O)(=O)N(C)C)ccc3C)SC2)c(OC)c1 | -16.7% | -1.3 | -2.5 | 14.6µM* | 18.4%
CC(O)(c1ccc(Cl)cc1)c1ccc(Cl)cc1 | ? | -2.4 | / | / | -5.0%
Cc1ccc(S(=O)(=O)Cn2nnnc2C(C(C)C)N2CCC(C(N)=O)CC2)cc1 (stereo unspecified) | -2.6% | -2.5 | -1.4 | 3.8% | -4.1%
CC(C)C(CCNC1CCN(C)CC1)c1ccc(Cl)cc1 (stereo unspecified) | -9.0% | -2.1 | 0.2 | 23.1µM* | -44.3%
Cc1cccc(NC(=O)NNC(=O)COc2ccc([N+](=O)[O-])cc2)c1C | 8.7% | 4.5 | 0.2 | -4.7% | -33.2%
CCOc1ccc(-c2n[nH]c(C)c2-c2ccccc2OC)c(O)c1 | ? | -11.8 | 58.0 | ? | 2µM*
COC(=O)C/C=C\[C@@H](C)[C@@H](/C=N\O[C@@H]1O[C@H](COC(C)=O)[C@@H](OC(C)=O)[C@H](OC(C)=O)[C@H]1OC(C)=O)NS(=O)(=O)c1ccc(C)cc1 | -4.6%[10 µM] | -2.0 | / | / | -5.2%[10 µM]
O=C(CCCCCNC(=O)c1ccccc1)N/N=C/c1ccc(O)cc1O | -15.4% | 0.5 | 1.2 | 8.2% | -21.1%
CC(C)c1ccc2c(c1)CCC1C(C)(C(N)=O)CCCC21C (stereo unspecified) | -0.5% | 0.1 | / | / | 2.4%
COc1cccc(/C=N/Nc2ccc(C(=O)O)cc2)c1O | ? | 0.7 | -7.4 | ? | 0.0316µM*
NC(=O)C1CCN(c2nc(-c3ccc(C(F)(F)F)cc3)cs2)CC1 | / | / | -21.1 | / | /
COc1cccc2c1OCC(C(=O)Nc1nccs1)=C2 | ? | 2.5 | -1.6 | ? | 11.2µM*
SMILES | VP16 counter | Coupling enz | TSHR antagonist | ELG1 repair inh | RORgamma inh
O=C(CNC(=O)c1ccccc1Cl)N/N=C/c1ccc([N+](=O)[O-])s1 | ? | 3.2 | -5.1 | ? | 17.8µM*
Cc1ccccc1C(=O)NC(=S)Nc1ccc(S(=O)(=O)N2CCN(C)CC2)cc1 | ? | 0.8 | 13.1 | -0.4% | -4.4%
C/C(=N\Nc1nc(C(C)(C)C)cs1)c1ccc(O)cc1 | 10µM* | -0.1 | 17.8 | ? | ?
O=[N+]([O-])c1ccc(S(=O)(=O)Nc2nnc(C3CCCCC3)s2)cc1 | 0.6% | 12.9 | -6.0 | -10.7% | 9.0%
COc1ccc(NC(=O)COC(=O)c2c3c(nc4ccccc24)CCCC3)cc1Cl | -13.5% | 1.7 | -20.9 | 18.4µM* | 20.6%
CCOC(=O)CSc1nc(N)c(C#N)c(-c2ccc(OC)cc2)c1C#N | 0.1% | 3.0 | -8.1 | -1.4% | 5.2%
COc1ccccc1NC(=S)NC1CCCCCC1 | 3.98µM* | 0.9 | -1.2 | -5.1% | 6.31µM*
COc1cccc(N2CCN(C(=O)C3CCCN(c4ncnc5c4nc4n5CCCCC4)C3)CC2)c1 (stereo unspecified) | -3.2% | -3.5 | -6.7 | 3.26µM* | 42.7%
COc1cc(CCCN2C(N)=NC[C@@H]2Cc2ccccc2)cc(OC)c1OC | 4.9% | 5.0 | -0.7 | 8.9% | -1.8%
COC(=O)c1cn(NC(=O)c2cnccn2)c(=O)c2ccccc12 | ? | -8.1 | -3.6 | -20.5% | 12.6µM*
CC(C)NC(=S)NN=C1CCC(c2ccccc2)CC1 (stereo unspecified) | 11.2µM* | 4.9 | -6.3 | -2.3% | 5.62µM*
Cc1ccnc(Nc2nc3ccccc3o2)n1 | 7.94µM* | 2.0 | 11.6 | ? | 4.47µM*
CN1CCN(C(=O)c2cccc(NS(=O)(=O)c3ccc(Br)cc3)c2)CC1 | / | / | 0.1 | -1.9% | /
Cc1nc(Nc2nc3ccccc3o2)nc(C)c1C | ? | 0.9 | 8.0 | ? | 11.2µM*
c1ccc(CN2CCN(C3=Nc4cccc5cccc3c45)CC2)cc1 | -24.1% | -9.7 | 7.1 | ? | ?
Cc1c(N=C2C=CC(=O)c3ccccc32)c(=O)n(-c2ccccc2)n1C | -12.5% | -52.0* | -19.2 | 20.6µM* | -27.8%
CC(=O)Nc1ccc(-c2csc(NC(=O)Cc3ccccc3F)n2)cc1 | 8.5% | -9.6 | -0.7 | -2.6% | 23.6%

High-throughput results deposited in PubChem BioAssay by National Center for Advancing Translational Sciences (NCATS).
